Source: PubChem BioAssay
DT40 TDP1 CPT: DT40-hTDP1 cell growth loss with CPT. actives 12% (n = 420,000). Potency, µM (top dose mostly 46.2 µM), for the others: top-dose activity change, negative = growth inhibition, usual class: inhibitors. chicken DT40 Tdp1-/-;hTDP1 cells + 20 nM CPT, ATP luminescence, 48 h; further: potency means the concentration at half of the fitted maximal effect; on the % scale 0 is the no-effect control and ±100 the full control effect; nearly all actives have a fitted effect of over 55% in size
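Cell growth measured by CellTiter-Glo luminescence after a minimum 48 h, 37 C compound exposure with 20 nM CPT in Tdp1-knockout DT40 cells stably expressing hTDP1, seeded 400/well; qHTS titration format.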
Chronic BCR inh: chronic active BCR signaling inhibition | ABC-DLBCL IkBa-CBG/CBR reporter, luminescence ratio, 4 h | Potency, µM (highest dose often 46.1 µM), without a hit: at the highest dose activity change, negative = inhibition, actives largely listed as inhibitors | actives 0.05% (n = 340,000); active means well fitted inhibition curve with a large enough effect in the signal ratio, with a control signal flat, not every such curve was filed as active; inconclusive means small, poorly fitted or top-dose-only effect, or effect the other way, or a change in a side signal; the % refers to the signal ratio;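 further: potency means the concentration at half of the fitted maximal effect; plate controls were basal doxycycline-induced cells for no effect and cells given 10 µM MG132 for full effect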
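TMD8 human ABC-DLBCL cells with doxycycline-inducible IκBα–green luciferase fusion and unfused red luciferase, in 0.5% FBS medium; compounds up to 46 uM, 4 h at 37C. Green/red luminescence ratio, filter-overlap corrected, fitted to concentration-response curves.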
SW480 rereplic: induces DNA re-replication in SW480 colon adenocarcinoma cells; SW480 DNA re-replication, Hoechst DNA content imaging, 48 h; Potency, µM (series often up to 46.1 µM), inactives show top-dose re-replication activation, hits mostly activators; AID 624297; actives 1.8% (n = 340,000); further: potency means the concentration at half of the fitted maximal effect; % of control where 0% means no effect; nearly all actives have a fitted effect of over 55% in size
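Image-based DNA-content assay: after two days of treatment, nuclei were labelled with the DNA dye Hoechst and imaged, and hits were compounds raising the count of nuclei showing high fluorescence intensity.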
MCF10A rereplic: DNA re-replication induction in MCF 10a cells; MCF 10A DNA re-replication, Hoechst nuclear intensity, 48 h; actives 2.9% (n = 350,000); AID 624296; Potency, µM (titrated, usually from 46.1 µM), for inactives: at the highest dose activity, positive = re-replication, actives largely listed as activators; further: potency means the concentration at half of the fitted maximal effect; % of control where 0% means no effect; nearly all actives have a fitted effect of over 50% in size
DT40 TDP1 no CPT: qHTS for Inhibitors of human tyrosyl-DNA phosphodiesterase 1 (TDP1): qHTS in cells in absence of CPT. Potency, µM (series often up to 46.2 µM), for the others: at the highest dose activity change, negative = growth inhibition, hits mostly inhibitors. DT40 Tdp1-/- hTDP1 cells, no CPT, ATP luminescence, 48 h. actives 15% (n = 420,000). AID 686978, 2013; further: potency means the concentration at half of the fitted maximal effect; on the % scale 0 is the no-effect control and ±100 the full control effect; nearly all actives have a fitted effect of over 55% in size
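A cellular qHTS used chicken DT40 cells lacking endogenous Tdp1 but carrying stably transfected human TDP1. Compounds were applied without camptothecin, and cell growth kinetics were judged by ATP-dependent luminescence after ≥48 hr.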
IL1B secr inh: inhibitors of inflammasome signaling (IL-1 beta secretion). THP-1 LPS/ATP IL-1B secretion, AlphaLISA, 16 h; hits give low values. activity change, % at 57.5 µM. actives 4.7% (n = 360,000); in the data active means activity change below about -50%; inconclusive means mostly about -30% to -49%; further: on the % scale 0 is the no-effect control and ±100 the full control effect
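Secreted IL-1B measured by AlphaLISA bead assay after 16 h compound exposure of THP-1 cells; compounds (final up to 57.5 uM) added 1 h before LPS (250 ng/mL) and ATP (1.25 mM) stimulation; lower signal means less secretion.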
Starred values were filed as active, the others as inactive; i = inactive; ? = inconclusive; . = no result given; ! = not active in a repeat; [ ] = dose if it differs, or a comment. The list is not random: actives were taken first. Their share in the collection is about 19%. Unless noted, the call rests on the fitted dose curve; in most records, active means well fitted curve in the direction sought with a large enough effect; inconclusive means small, poorly fitted or top-dose-only effect, or another doubt; inactive means no such curve, though single readings can be large; an effect the other way counts as inactive or inconclusive.

SMILES	DT40 TDP1 CPT	Chronic BCR inh	SW480 rereplic	MCF10A rereplic	DT40 TDP1 no CPT	IL1B secr inh
CCCC(=O)Nc1cc(-c2nc3cccnc3s2)ccc1C	-9%	.	.	.	-24%	.
CC[C@]12c3[nH]c4ccc(Cl)cc4c3CCN1C(=O)[C@@H](CC(=O)NCc1ccc(OC)c(OC)c1)C[C@@H]2C(=O)N1CCN(C(=O)C2CC2)CC1	?	-1%	1%	-3%	16µM*	-1
O=C(N[C@@H]1CC[C@@H](CCn2cc(-c3ccccc3)nn2)O[C@@H]1CO)c1cnccn1	14%	.	.	.	-1%	31
COc1ccc(N2CCN(C(=O)c3cnc(N4CCOCC4)c4ccccc34)CC2)cc1	?	.	.	.	23µM*	.
NNC(=O)c1[nH]c2ccc(Br)cc2c1-c1ccccc1	?	?	?	?	23µM*	14
CCC(=O)Nc1ccc2ccccc2c1	5%	-9%	-3%	-2%	9%	-1
O=C(NCc1cccs1)c1ccc(CSc2nc3cccnc3n2Cc2ccccc2)cc1	?	.	.	.	15µM*	.
COCCCNC(=O)C(C#N)c1nc2ccccc2nc1N1CCN(Cc2ccccc2)CC1 (centres undefined)	23µM*	2%	5%	?	?	-58*
COc1cc(C)ccc1OCc1cc(C(=O)N2CCC(c3ccc(F)cc3)C2)no1 (centres undefined)	?	4%	-5%	2%	2.3µM*	7
CC(=O)Nc1ccc(NC(=O)C2(C)Cc3c(-c4ccc5c(c4)OCO5)ccnc3O2)cc1 (centres undefined)	1%	.	.	.	-9%	0
CCc1ccc(N/C(SCc2ccccc2C)=C(/C#N)C(=O)NCc2ccco2)cc1	?	17%	3.7µM*	-38%[0.0737 µM]	?	-11
COc1cccc2sc(Nc3nc(-c4cc5ccccc5oc4=O)cs3)nc12	4.6µM*	-14%	5.2µM*	1.3µM*	4.6µM*	59
Cc1cc(OCC(O)CNC(C)c2ccccc2)ccc1C(C)C (centres undefined)	23µM*	?	?	?	23µM*	-91*
CC(C)(C)Nc1nc(Nc2ccc([N+](=O)[O-])cc2)nc(NC(C)(C)C)n1	21µM*	4%	-3%	7%	21µM*	-3
COc1ccc(N2C(=O)c3ccccc3NC2c2ccc(NC(C)=O)cc2)c(OC)c1 (centres undefined)	-23%	-9%	-11%	6%	-18%	3
COc1ccc(S(=O)(=O)N2CCCCCC2)cc1NC(C)C(=O)Nc1ccc(NC(C)=O)cc1 (centres undefined)	?	.	2%	-3%	?	-20
Cc1ccc(-c2nc3ccccn3c2Nc2ccccc2C)o1	?	.	.	.	16µM*	.
CCn1nc(C)c(/C=N/NC(=S)Nc2ccc(Cl)cc2Cl)c1C	8.2µM*	0%	?	13%	6.5µM*	14
CCCOc1ccccc1OCC(=O)Nc1cc(Cl)ccc1-n1cncn1	?	0%	20%	14%	?	?
Cc1ccc(CNCc2cc3c(C(C)(C)C)nn(-c4ccccc4)c3[nH]c2=O)cc1	?	5%	?	?	25µM*	-85*
COc1ccc(-c2nc(CN3CCC(C(=O)NCCCOC(C)C)CC3)c(C)o2)cc1OC	-2%	.	.	.	-15%	.
Cc1cccc(Oc2nc3ccccn3c(=O)c2/C=C(\C#N)c2nc3ccccc3s2)c1C	21µM*	.	.	.	4.6µM*	.
O=P(c1ccccc1)(c1ccccc1)c1nc(-c2ccccc2)oc1N1CCOCC1	-25%	-1%	-7%	5%	-28%	-24
Cn1cc(S(=O)(=O)N2CCNCC2)cc1C(N)=O	2%	?	0%	-2%	-3%	-5
C[C@H]1CCCCO[C@@H](CN(C)S(=O)(=O)c2ccc(Cl)cc2)[C@@H](C)CN([C@@H](C)CO)C(=O)c2cc(NS(=O)(=O)c3ccccc3)ccc2O1	?	.	.	.	?	3
SMILES	DT40 TDP1 CPT	Chronic BCR inh	SW480 rereplic	MCF10A rereplic	DT40 TDP1 no CPT	IL1B secr inh
CCOC(=O)c1ccc(NC(=O)C2CCCN(c3ccc(Sc4ccc(C)cc4)nn3)C2)cc1 (centres undefined)	?	.	.	.	8.2µM*	.
CC1CCN(Cc2nc3c(c(=O)n(C)c(=O)n3C)n2CCCc2ccccc2)CC1	?	1%	-5%	0%	16µM*	-6
CC1=NC(C)(C)Cc2ccccc21	3%	-4%	-11%	15%	-9%	-21
Cc1ccc2c(c1)nnn2C1CCN(C(=O)C2CCCCC2)CC1	-26%	-1%	0%	8%	-27%	?
Cc1ccc(CSc2nc3cccnc3n2Cc2ccc(C(=O)NCCc3cccs3)cc2)cc1	18µM*	.	.	.	18µM*	.
COc1ccc(/C=C(/NC(=O)c2ccco2)C(=O)N2CCCCC2)cc1	-6%	0%	-11%	-6%	6%	16
O=S(=O)(c1ccccc1)N(CC1CO1)c1ccccc1 (centres undefined)	-26%	2%	1%	-3%	?	-23
COc1cc(C(C[N+](=O)[O-])c2c(C)[nH]c3ccccc23)cc(OC)c1OC (centres undefined)	?	?	-3%	-2%	?	23
NC(=O)C1CCCN(CC(=O)Nc2cc(S(=O)(=O)N3CCOCC3)ccc2N2CCCC2)C1 (centres undefined)	-9%	5%	-3%	-6%	-13%	5
CCOC(=O)C1CCCN(S(=O)(=O)c2cnc(Cl)c(Br)c2)C1 (centres undefined)	?	4%	1%	13%	?	-8
CN(C)CCCN(C(=O)CCSc1ccccc1)c1nc2cc3c(cc2s1)OCO3	8.2µM*	?	30%	?	13µM*	-104*
Cc1nn2c(=O)cc(COC(=O)c3ccc(NC(=O)COc4ccccc4F)cc3)nc2s1	5.8µM*	.	.	.	5.2µM*	.
COc1cccc(CC(=O)OC(C)C(=O)Nc2ccc(N3CCOCC3)cc2)c1 (centres undefined)	0%	-15%	-346%	-4%	?	-9
C#CCOCCOCCOCCNc1nc(N2CCN(C(=O)CCCCCCCCCCNC(=O)[C@H](CCCCN)n3cc(CCO)nn3)CC2)nc(N2CCN(C(=O)CCCCCCCCCCNC(=O)[C@@H]([C@H](C)O)n3cc(C)nn3)CC2)n1	?	-1%	-15%[9.22 µM]	-3%	?	-71*
COc1ccc(CCn2nnc3ccccc3c2=O)cc1OC	-24%	.	.	.	?	-9
Cc1ccc(C(=O)c2cn(Cc3ccccc3)c3cc4c(cc3c2=O)OCCO4)cc1	21µM*	.	.	.	?	.
CCSc1ccc(-c2cc(NC=O)c3ncc(-c4cc(OC)c(OC)c(OC)c4)n3c2)cc1	?	.	.	.	?	110
Cc1ccccc1NC(=O)c1ccc2c(c1)c(C)c(C)n2Cc1ccccc1	7.3µM*	.	.	.	4.1µM*	.
